The values below come from PubChem BioAssay (NCATS).

Records with an inconclusive call do not appear. Active and inactive are the calls of the source. Calls come from the whole dose curve; as a rule, active = well fitted curve in the direction sought with a large enough effect; inconclusive = small, poorly fitted or top-dose-only effect, or another doubt; inactive = no such curve, though single readings can be large; an effect the other way counts as inactive or inconclusive. Where a SMILES comes first, the peptide text is derived from it. [ ]: non-standard residue; d: D form. The star is where a group is joined. Fmoc = O=C(OCC1c2ccccc2-c2ccccc21)*; AMC = Cc1cc(=O)oc2cc(N*)ccc12; Cha = N[CH](CC1CCCCC1)C(=O)O; Boc = CC(C)(C)OC(=O)*

In experiment [1] the test system is Zika virus NS2B-NS3 protease. As to the kind of experiment: Primary screen GU AMC qHTS for Zika virus inhibitors (AID 1347154).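 For activity change, negative = inhibition: 0% = no-inhibitor control and -100% = no-enzyme control.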 Note: nearly all actives have a fitted effect of over 70% in size. Note: potency is the fitted concentration of half-maximal effect. The method, boiled down:
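Unlinked Zika NS2B hydrophilic domain/NS3 protease domain noncovalent complex (25 nM final) in 10 mM Tris-HCl pH 8.0, 0.01% Tween 20, with AMC peptide substrate. Fluorescence (ex 340, em 450 nm) change over 15 min, room temperature; percent inhibition fitted to 4-parameter Hill equation.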

The nature of experiment [2]: Primary qHTS for small molecule stabilizers of the endoplasmic reticulum resident proteome: Secreted ER Calcium Modulated Protein (SERCaMP) assay (AID 1508630). Note: % is set by controls: 0 for no effect and ±100 for the full control effect. The method, boiled down:
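The SH-SY5Y reporter protocol was run at 3 concentrations up to 38.3 uM (primary) or 11 concentrations (follow-up): 16 h compound, 100 nM thapsigargin for 4 h, then extracellular luciferase luminescence.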

For the compound `O=c1oc(-c2ccc(C(F)(F)F)cc2)nn1Cc1cc(Cl)ccc1O`, the Potency result in experiment [1] and in experiment [2] was “inactive” in each case.

In the case of `CCCCCCCCCCC/C=C\C/C=C\CCCC(=O)O`, the activity change, negative = inhibition in experiment [1] is 7.9% [at 6.83 µM] (inactive); in experiment [2] it was -21.5% [at 3.88 µM] (inactive).

Regarding `CCCCC[C@H](O)/C=C/[C@@H]1[C@@H](C/C=C\CCCC(=O)O)[C@@H](O)C[C@@H]1O`, the activity change, negative = inhibition in experiment [1] is 11.6% [at 6.83 µM] (inactive); in experiment [2], -25.7% [at 3.88 µM] (inactive).

Consider `COc1ccc(CCCOC(Cn2ccnc2)c2ccc(OC)cc2)cc1` (configuration not stated), for which the Potency result in experiment [1] and in experiment [2] was “inactive” throughout.

For `C[C@@](N)(C(=O)O)[C@@H]1C[C@@H]1C(=O)O`, the Potency result in experiment [1] and in experiment [2] was “inactive” each time.

As for `CC1c2ccccc2CN1CC1=NCCN1` (configuration not stated), the Potency result in experiment [1] and in experiment [2] was “inactive” throughout.

Consider `NC(C(=O)O)c1cccc(O)c1` (configuration not stated), for which the Potency entry in experiment [1] and in experiment [2] was “inactive” each time.

Regarding `CCCCCCCCCCCCC/C=C/[C@@H](O)[C@H](CO)NCCCCCCCC`, the activity change, negative = inhibition is 15.2% [at 6.83 µM] (inactive) in experiment [1] and -10.1% [at 3.88 µM] (inactive) in experiment [2].

`COc1ccc2[nH]cc(CCO)c2c1`: the Potency result in experiment [1] and in experiment [2] was “inactive” throughout.

As for `[C-]#[N+]c1cc(-c2ccncc2)c(C)[nH]c1=O`, the Potency result in experiment [1] and in experiment [2] was “inactive” in each case.

Regarding `CC[N+]1(C)C2CCC1CC(OC(=O)[C@H]1CCC(C(=O)OC3CC4CCC(C3)[N+]4(C)CC)(c3ccccc3)c3ccccc31)C2` (some centres not stated), the Potency result in experiment [1] and in experiment [2] was “inactive” in each case.

For the compound `CC1=C(/C=C/C(C)=C\C=C\C(C)=C\C(=O)O)C(C)(C)CCC1`, the Potency result in experiment [1] and in experiment [2] was “inactive” each time.

Consider `COC(=O)CNC(=O)C(=O)OC`, for which the activity change, negative = inhibition in experiment [1] is 11.4% [at 6.83 µM] (inactive); in experiment [2], -16.2% [at 3.88 µM] (inactive).

For `CC(N)COC(=O)C(CCCCN)NC(=O)Cc1c(-c2ccc3ccccc3c2)[nH]c2c1ccc1ccccc12` (configuration not stated), the Potency entry in experiment [1] and in experiment [2] was “inactive” in each case.

Take `Clc1ccc2ncnc(NCc3ccc4c(c3)OCO4)c2c1`: the Potency result in experiment [1] and in experiment [2] was “inactive” in each case.

On to `c1ccc(N2CCN(Cc3nc4ccccc4[nH]3)CC2)nc1`, for which the Potency entry in experiment [1] and in experiment [2] was “inactive” each time.

Consider `Cn1cnc2nc(NCCO)nc(NCc3ccccc3)c21`, for which the Potency entry in experiment [1] and in experiment [2] was “inactive” throughout.

Turning to `CC[C@H](C)[C@H](NC(=O)[C@H](C)NC(=O)[C@H](CC(N)=O)NC(=O)[C@H](CCCCN)NC(=O)[C@H](Cc1ccccc1)NC(=O)[C@H](CC(C)C)NC(=O)[C@@H](NC(=O)[C@@H](NC(=O)[C@H](CC(C)C)NC(=O)[C@@H]1CCCN1C(=O)[C@@H](NC(=O)[C@H](CCC(N)=O)NC(=O)[C@H](CO)NC(=O)[C@H](CCCCN)NC(=O)[C@H](CCC(=O)O)NC(=O)[C@H](CO)NC(=O)[C@@H](NC(=O)[C@H](CCSC)NC(=O)[C@H](Cc1ccccc1)NC(=O)CNC(=O)CNC(=O)[C@@H](N)Cc1ccc(O)cc1)[C@@H](C)O)[C@@H](C)O)C(C)C)[C@@H](C)O)C(=O)N[C@H](C(=O)N[C@@H](CCCCN)C(=O)N[C@@H](CC(N)=O)C(=O)N[C@@H](C)C(=O)N[C@@H](Cc1ccc(O)cc1)C(=O)N[C@@H](CCCCN)C(=O)N[C@@H](CCCCN)C(=O)NCC(=O)N[C@@H](CCC(=O)O)C(=O)O)[C@@H](C)CC`, the results for the activity change, negative = inhibition in experiment [1] and in experiment [2] were 2.8% [at 6.83 µM] (inactive) and -16.9% [at 3.88 µM] (inactive), respectively.

On to `N#CC(C#N)=C(N)/C(C#N)=C/c1ccc2[nH]ccc2c1`, for which the Potency result in experiment [1] and in experiment [2] was “inactive” each time.

Turning to `O=P(O)(O)C(O)c1ccc2ccccc2c1` (configuration not stated), the Potency entry in experiment [1] and in experiment [2] was “inactive” each time.

As to `CS/C(N)=C(C#N)/C(C#N)=C(\N)SC`, the Potency result in experiment [1] and in experiment [2] was “inactive” in each case.

`C=C1CC[C@H](O)C/C1=C/C=C1\CCC[C@]2(C)C([C@H](C)CCCC(C)(C)O)CC[C@@H]12` (some centres not stated): the Potency entry in experiment [1] and in experiment [2] was “inactive” throughout.

For the compound `CCCCCCCCCCCCCCC(F)C(=O)O` (configuration not stated), the activity change, negative = inhibition in experiment [1] was 19.7% [at 6.83 µM] (inactive); in experiment [2], 10.1% [at 3.88 µM] (inactive).

Consider `C1CCC(NC(=NC2C3CC4CC(C3)CC2C4)N2CCOCC2)CC1` (configuration not stated), for which the Potency entry in experiment [1] and in experiment [2] was “inactive” each time.

In the case of `CSCC[C@@H](N)C(=O)O`, the Potency result in experiment [1] and in experiment [2] was “inactive” throughout.

`C[C@@H](N)CCCP(=O)(O)O`: the Potency entry in experiment [1] and in experiment [2] was “inactive” each time.

For `CCc1c2c(nc3ccc(OC(=O)N4CCC(N5CCCCC5)CC4)cc13)-c1cc3c(c(=O)n1C2)COC(=O)C3(O)CC` (configuration not stated), the Potency in experiment [1] was 29.9 µM (active). Besides, in experiment [2], the Potency result was “inactive”.

With `CC(C)[C@H]1c2ccc(F)cc2CC[C@@]1(CCN(C)CCCc1nc2ccccc2[nH]1)OC(=O)C1CC1`, the Potency entry in experiment [1] and in experiment [2] was “inactive” each time.

Regarding `CCCCCCCCCCOCCC(=O)O`, the activity change, negative = inhibition was 12.5% [at 6.83 µM] (inactive) in experiment [1] and -6.7% [at 3.88 µM] (inactive) in experiment [2].

As to `CCCCC/C=C\C\C=C/C=C/C=C/[C@@H](SC[C@H](NC(=O)CC[C@H](N)C(=O)O)C(=O)NCC(=O)O)[C@@H](O)CCCC(=O)O`, the activity change, negative = inhibition was 8.51% [at 0.59 µM] (inactive) in experiment [1] and -14.5% [at 0.478 µM] (inactive) in experiment [2].

Take `CCCCCCOC(=O)C1(O)CC2OC1(C)n1c3ccccc3c3c4c(c5c6ccccc6n2c5c31)C(=O)NC4` (configuration not stated): the activity change, negative = inhibition in experiment [1] is 19.5% [at 4.99 µM] (inactive); in experiment [2], -23% [at 3.88 µM] (inactive).

In the case of `Nc1ncnc2c1ncn2[C@@H]1O[C@H](COP(=O)(O)OP(=O)(O)OC[C@H]2OC(O)[C@H](O)[C@@H]2O)[C@@H](O)[C@H]1O` (some centres not stated), the Potency result in experiment [1] and in experiment [2] was “inactive” throughout.

For the compound `Cc1cc(=O)oc2cc(NC(=O)C(CCCCN)NC(=O)C(CC3CCCCC3)NC(=O)OCC3c4ccccc4-c4ccccc43)ccc12` (configuration not stated) (Fmoc-[Cha]-Lys-{AMC}; configuration not given here), the Potency in experiment [1] is 18.9 µM (active). Moreover, the Potency entry in experiment [2] was “inactive”.

Take `CC(O)(C(=O)Nc1ccc(S(=O)(=O)c2ccccc2)cc1)C(F)(F)F` (configuration not stated): the Potency entry in experiment [1] and in experiment [2] was “inactive” throughout.

Take `Cn1cnc2c(ncn2[C@@H]2O[C@H](CO)[C@@H](O)[C@H]2O)c1=N`: the Potency entry in experiment [1] and in experiment [2] was “inactive” throughout.

With `CC(C)[C@@H]1NC(=O)[C@H](Cc2ccccc2)NC(=O)[C@@H](CC(=O)O)NC(=O)CNC(=O)[C@H](CCCNC(=N)N)NC1=O`, the Potency result in experiment [1] and in experiment [2] was “inactive” each time.

Regarding `CC(C)c1cnc(NC(=O)Cc2ccccc2)s1`, the Potency result in experiment [1] and in experiment [2] was “inactive” throughout.

As for `CC(C)C[C@H](NC(=O)[C@H](Cc1ccccc1)NC(=O)CNC(=O)CNC(=O)[C@@H](N)Cc1ccc(O)cc1)C(=O)N[C@@H](CCCN=C(N)N)C(=O)N[C@@H](CCCN=C(N)N)C(=O)N[C@@H](CCC(N)=O)C(=O)N[C@@H](Cc1ccccc1)C(=O)N[C@@H](CCCCN)C(=O)N[C@H](C(=O)N[C@H](C(=O)N[C@H](C(=O)O)[C@@H](C)O)C(C)C)C(C)C`, the activity change, negative = inhibition was 3.02% [at 6.83 µM] (inactive) in experiment [1] and -2% [at 3.88 µM] (inactive) in experiment [2].

On to `CC(C)[C@H](NC(=O)CNC(=O)OC(C)(C)C)C(=O)N[C@H](C=O)C(C)C` (Boc-Gly-Val-Val-aldehyde), for which the Potency entry in experiment [1] and in experiment [2] was “inactive” each time.

In the case of `C[C@@]12CCC[C@H]1C1CC[C@H]3C[C@H](O)CC[C@]3(C)C1CC2` (some centres not stated), the Potency entry in experiment [1] and in experiment [2] was “inactive” in each case.

Take `N[C@H](C(=O)O)[C@H]1C[C@H]1C(=O)O`: the Potency entry in experiment [1] and in experiment [2] was “inactive” in each case.

With `CCCN(C/C=C/I)C1CCc2cccc(O)c2C1` (configuration not stated), the Potency result in experiment [1] and in experiment [2] was “inactive” each time.

Consider `CC/C=C\C/C=C\C/C=C\CCCCCCCCCCCC(=O)O`, for which the activity change, negative = inhibition in experiment [1] is -2.15% [at 6.83 µM] (inactive); in experiment [2] it was 10.3% [at 3.88 µM] (inactive).

In the case of `COC(=O)/C=C/c1cc(O)ccc1O`, the Potency result in experiment [1] and in experiment [2] was “inactive” in each case.

Take `CCCCC/C=C\C=C\[C@H](O)CCCCCCCC(=O)O`: the activity change, negative = inhibition in experiment [1] was 19.3% [at 0.59 µM] (inactive); in experiment [2], 2.02% [at 0.478 µM] (inactive).

Consider `Nc1ccnc2c1ncn2[C@@H]1O[C@H](CO)[C@@H](O)[C@H]1O`, for which the Potency result in experiment [1] and in experiment [2] was “inactive” throughout.
